# Laboratory results taken from paper PMC11062922 (Nature Chemical Biology, 2023).
# Like-named read-outs stand apart in the source and are kept apart here.
# How the values were obtained:
# Design in all cases: species or system human, MV4-11 + K-562 + COLO205 + SK-N-BE2 + OVCAR-8
# ACVR1 = details: read-out: apparent Kd; compound concentrations:100 nM and 1000 nM (sheet 'Samples'); n = 1
# CDK4 = details: read-out: apparent Kd; compound concentrations:100 nM and 1000 nM (sheet 'Samples'); n = 1
# TP53RK = details: read-out: apparent Kd; compound concentrations:100 nM and 1000 nM (sheet 'Samples'); n = 1
# ACVR2B = details: read-out: apparent Kd; compound concentrations: 100 nM and 1000 nM (sheet 'Samples'), CATDS: 4.2186627256430298E-2; n = 1
# ADCK3 = details: read-out: apparent Kd; compound concentrations: 100 nM and 1000 nM (sheet 'Samples'), CATDS: 4.2636301284937402E-2; n = 1
# AKT2 = details: read-out: apparent Kd, compound concentrations: 100 nM and 1000 nM (sheet 'Samples'), n = 1
# CDC42BPB = details: read-out: apparent Kd; compound concentrations: 100 nM and 1000 nM (sheet 'Samples'), CATDS: 4.17361912468606E-2; n = 1
# CDC42BPG = details: read-out: apparent Kd, compound concentrations: 100 nM and 1000 nM (sheet 'Samples'), n = 1
# CDK13 = details: read-out: apparent Kd; compound concentrations: 100 nM and 1000 nM (sheet 'Samples'), CATDS: 3.8824736575062302E-2; n = 1
# CDKL5 = details: read-out: apparent Kd; compound concentrations: 100 nM and 1000 nM (sheet 'Samples'), CATDS: 4.2225060915193902E-2; n = 1
# CIT = details: read-out: apparent Kd; compound concentrations: 100 nM and 1000 nM (sheet 'Samples'), CATDS: 9.7052908053400402E-2; n = 1
# CSNK1A1 = details: read-out: apparent Kd, compound concentrations: 100 nM and 1000 nM (sheet 'Samples'), n = 1
# CSNK1D = details: read-out: apparent Kd; compound concentrations: 100 nM and 1000 nM (sheet 'Samples'), CATDS: 5.2512295854069302E-2; n = 1
# CSNK1E = details: read-out: apparent Kd; compound concentrations: 100 nM and 1000 nM (sheet 'Samples'), CATDS: 4.5718432207302401E-2; n = 1
# GAK = details: read-out: apparent Kd; compound concentrations: 100 nM and 1000 nM (sheet 'Samples'), CATDS: 5.0119839441511702E-2; n = 1
# MAP3K12 = details: read-out: apparent Kd; compound concentrations: 100 nM and 1000 nM (sheet 'Samples'), CATDS: 4.3727049359112501E-2; n = 1
# MAP3K4 = details: read-out: apparent Kd; compound concentrations: 100 nM and 1000 nM (sheet 'Samples'), CATDS: 4.0498159279946502E-2; n = 1
# MTOR = details: read-out: apparent Kd; compound concentrations: 100 nM and 1000 nM (sheet 'Samples'), CATDS: 6.6094429766625107E-2; n = 1
# PIK3CA = details: read-out: apparent Kd; compound concentrations: 100 nM and 1000 nM (sheet 'Samples'), CATDS: 0.16597567422928799; n = 1
# PRKCD = details: read-out: apparent Kd, compound concentrations: 100 nM and 1000 nM (sheet 'Samples'), n = 1
# ROCK1 = details: read-out: apparent Kd, compound concentrations: 100 nM and 1000 nM (sheet 'Samples'), n = 1
# ROCK2 = details: read-out: apparent Kd, compound concentrations: 100 nM and 1000 nM (sheet 'Samples'), n = 1
# TESK1 = details: read-out: apparent Kd; compound concentrations: 100 nM and 1000 nM (sheet 'Samples'), CATDS: 4.6585684962704203E-2; n = 1
# ADCK1 = details: read-out: apparent Kd; compound concentrations: 100 nM and 1000 nM (sheet 'Samples'), CATDS: 9.92203055838001E-2; n = 1
# AKT1 = details: read-out: apparent Kd; compound concentrations: 100 nM and 1000 nM (sheet 'Samples'), CATDS: 2.85422229355832E-2; n = 1
# CLK1 = details: read-out: apparent Kd; compound concentrations: 100 nM and 1000 nM (sheet 'Samples'), CATDS: 3.0057021324399399E-2; n = 1
# CLK4 = details: read-out: apparent Kd; compound concentrations: 100 nM and 1000 nM (sheet 'Samples'), CATDS: 3.6459308399585902E-2; n = 1
# CSNK2A1;CSNK2A3 = details: read-out: apparent Kd; compound concentrations: 100 nM and 1000 nM (sheet 'Samples'), CATDS: 2.5783405582401799E-2; n = 1
# HSP90AA1 = details: read-out: apparent Kd; compound concentrations: 100 nM and 1000 nM (sheet 'Samples'), CATDS: 2.5840975218280202E-2; n = 1
# IARS = details: read-out: apparent Kd; compound concentrations: 100 nM and 1000 nM (sheet 'Samples'), CATDS: 2.4824684596515999E-2; n = 1
# ILK = details: read-out: apparent Kd; compound concentrations: 100 nM and 1000 nM (sheet 'Samples'), CATDS: 2.4595530906688499E-2; n = 1
# LATS1 = details: read-out: apparent Kd; compound concentrations: 100 nM and 1000 nM (sheet 'Samples'), CATDS: 4.0745202540463502E-2; n = 1
# MAPK11 = details: read-out: apparent Kd; compound concentrations: 100 nM and 1000 nM (sheet 'Samples'), CATDS: 3.2120600016528701E-2; n = 1
# MAPK14 = details: read-out: apparent Kd; compound concentrations: 100 nM and 1000 nM (sheet 'Samples'), CATDS: 2.84299118528781E-2; n = 1
# MELK = details: read-out: apparent Kd; compound concentrations: 100 nM and 1000 nM (sheet 'Samples'), CATDS: 2.8403307321335999E-2; n = 1
# PKN1 = details: read-out: apparent Kd; compound concentrations: 100 nM and 1000 nM (sheet 'Samples'), CATDS: 3.7770198987071901E-2; n = 1
# PKN2 = details: read-out: apparent Kd; compound concentrations: 100 nM and 1000 nM (sheet 'Samples'), CATDS: 2.64555223020508E-2; n = 1
# PRKACA = details: read-out: apparent Kd; compound concentrations: 100 nM and 1000 nM (sheet 'Samples'), CATDS: 4.8150008864783198E-2; n = 1
# PRKACB = details: read-out: apparent Kd; compound concentrations: 100 nM and 1000 nM (sheet 'Samples'), CATDS: 3.8489694396370601E-2; n = 1
# PRKCA = details: read-out: apparent Kd; compound concentrations: 100 nM and 1000 nM (sheet 'Samples'), CATDS: 2.8417130340745399E-2; n = 1
# PRKG1 = details: read-out: apparent Kd; compound concentrations: 100 nM and 1000 nM (sheet 'Samples'), CATDS: 5.7321528324025303E-2; n = 1
# PYGL = details: read-out: apparent Kd; compound concentrations: 100 nM and 1000 nM (sheet 'Samples'), CATDS: 2.4948391152713498E-2; n = 1
# RIOK2 = details: read-out: apparent Kd; compound concentrations: 100 nM and 1000 nM (sheet 'Samples'), CATDS: 4.2618907121449799E-2; n = 1
# RPS6KB1 = details: read-out: apparent Kd; compound concentrations: 100 nM and 1000 nM (sheet 'Samples'), CATDS: 2.7290145261830101E-2; n = 1
# SYK = details: read-out: apparent Kd; compound concentrations: 100 nM and 1000 nM (sheet 'Samples'), CATDS: 2.51844401612667E-2; n = 1
# T10 = test system: T1, T10; details: read-out: apparent Kd; compound concentrations: 100 nM and 1000 nM (sheet 'Samples'), CATDS: 2.6247989636004901E-2; n = 1
# T1 construct: gene NAT10
structure (smiles),measurement,setting,value
CN1C(=O)[C@@H](NC(=O)c2cc(Cc3ccccc3)on2)COc2ccccc21 [GSK481],potency estimated from few doses,ACVR1,1.27 µM
same,potency estimated from few doses,CDK4,1.98 µM
same,potency estimated from few doses,TP53RK,2.04 µM
Cl.Cl.NCC(NC(=O)c1cc(-c2cccnc2)c(-c2ccnc3[nH]ccc23)s1)c1ccccc1.NCC(NC(=O)c1cc(-c2cccnc2)c(-c2ccnc3[nH]ccc23)s1)c1ccccc1 (stereo not shown) [GSK1323434A],potency estimated from few doses,ACVR2B,1.74 µM
same,potency estimated from few doses,ADCK3,1.69 µM
same,potency estimated from few doses,AKT2; CATDS: 3.8315298656597697E-2,2.29 µM
same,potency estimated from few doses,CDC42BPB,1.79 µM
same,potency estimated from few doses,CDC42BPG; CATDS: 4.6703461081502903E-2,1.34 µM
same,potency estimated from few doses,CDK13,2.2 µM
same,potency estimated from few doses,CDKL5,1.73 µM
same,potency estimated from few doses,CIT,0.344 µM
same,potency estimated from few doses,CSNK1A1; CATDS: 4.3314802328408702E-2,1.62 µM
same,potency estimated from few doses,CSNK1D,1.03 µM
same,potency estimated from few doses,CSNK1E,1.41 µM
same,potency estimated from few doses,GAK,1.14 µM
same,potency estimated from few doses,MAP3K12,1.58 µM
same,potency estimated from few doses,MAP3K4,1.94 µM
same,potency estimated from few doses,MTOR,0.653 µM
same,potency estimated from few doses,PIK3CA,0.161 µM
same,potency estimated from few doses,PRKCD; CATDS: 3.8004287822733102E-2,2.35 µM
same,potency estimated from few doses,ROCK1; CATDS: 9.5371648246972293E-2,0.354 µM
same,potency estimated from few doses,ROCK2; CATDS: 9.3527332019104195E-2,0.364 µM
same,potency estimated from few doses,TESK1,1.35 µM
CN(C)CCNS(=O)(=O)c1ccc(-c2ccnc3[nH]ccc23)cc1 [GSK977620A],potency estimated from few doses,ADCK1,0.145 µM
same,potency estimated from few doses,AKT1,1.48 µM
same,potency estimated from few doses,AKT2; CATDS: 2.77493450407107E-2,1.6 µM
same,potency estimated from few doses,CDC42BPG; CATDS: 4.9906722196616002E-2,0.449 µM
same,potency estimated from few doses,CLK1,1.3 µM
same,potency estimated from few doses,CLK4,0.827 µM
same,potency estimated from few doses,CSNK1A1; CATDS: 2.8495259280969999E-2,1.49 µM
same,potency estimated from few doses,CSNK2A1;CSNK2A3,1.99 µM
same,potency estimated from few doses,HSP90AA1,1.98 µM
same,potency estimated from few doses,IARS,2.25 µM
same,potency estimated from few doses,ILK,2.33 µM
same,potency estimated from few doses,LATS1,0.658 µM
same,potency estimated from few doses,MAPK11,1.1 µM
same,potency estimated from few doses,MAPK14,1.5 µM
same,potency estimated from few doses,MELK,1.5 µM
same,potency estimated from few doses,PKN1,0.768 µM
same,potency estimated from few doses,PKN2,1.84 µM
same,potency estimated from few doses,PRKACA,0.479 µM
same,potency estimated from few doses,PRKACB,0.738 µM
same,potency estimated from few doses,PRKCA,1.5 µM
same,potency estimated from few doses,PRKCD; CATDS: 2.7001587668499999E-2,1.73 µM
same,potency estimated from few doses,PRKG1,0.352 µM
same,potency estimated from few doses,PYGL,2.22 µM
same,potency estimated from few doses,RIOK2,0.602 µM
same,potency estimated from few doses,ROCK1; CATDS: 5.0643849743389702E-2,0.437 µM
same,potency estimated from few doses,ROCK2; CATDS: 5.2344501044754001E-2,0.412 µM
same,potency estimated from few doses,RPS6KB1,1.68 µM
same,potency estimated from few doses,SYK,2.15 µM
same,potency estimated from few doses,T10,1.89 µM
